Measured values taken from PubChem BioAssay.
Inconclusive results are not listed. The source made the active and inactive calls.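 Rule for the calls, unless noted: active = normalized viability below 100% at a tested concentration; inactive = the rest.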

What was measured:
[1] = viability loss in pontine glioma line – cell-based, SU-DIPG-XVII, MIPE5.0, CellTiter-Glo, qHTS, dose response (AID 1347060; cut-off not given, nearly all actives have AC50 up to about 26 µM;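 note: cells exposed to compound for 48 hours before viability readout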); conditions: CellTiter-Glo ATP luminescence
[2] = viability loss in pontine glioma line – cell-based, SU-DIPG-XIII, MIPE5.0, CellTiter-Glo, qHTS, dose response (AID 1347064; cut-off not given, nearly all actives have AC50 up to about 23 µM;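 note: cells exposed to compound for 48 hours before the viability read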); conditions: CellTiter-Glo ATP luminescence
[3] = viability loss in pontine glioma line – cell-based, SU-DIPG-XXV, MIPE5.0, CellTiter-Glo, qHTS, dose response (AID 1347065; cut-off not given, nearly all actives have AC50 up to about 26 µM;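 note: cells exposed to compound for 48 hours before ATP readout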); conditions: CellTiter-Glo ATP luminescence
[4] = JHH-DIPG-1 glioma cell viability, MIPE5.0 library, CellTiter-Glo luminescence, qHTS (AID 1347067; cut-off not given, nearly all actives have AC50 up to about 26 µM;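 note: cells exposed to compound for 48 hours before readout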); conditions: JHH-DIPG-1 glioma viability, CellTiter-Glo ATP luminescence
[5] = growth inhibition of DIPG cells – cell-based, MIPE5.0 library, qHTS (AID 1347068; cut-off not given, nearly all actives have IC50 up to about 30 µM;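 note: cells exposed to compound for 48 hours before viability readout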); conditions: SU-DIPG-XXV viability
[6] = viability loss with induced miR-34 in A549 – imaging, A549 dox-inducible miR-34, nuclei and caspase counts, primary screen (AID 1347080;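 active = compounds whose cell count with miR-34 switched on is under 0.7 times the count with it off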); conditions: A549 miR-34 inducible, Hoechst nuclei count, 48 h
[7] = MELAS cybrid and Rieske KO viability enhancers – cell-based, MELAS cybrids, Rieske KO mouse fibroblasts, CellTiter-Glo, primary screen (AID 1508586;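 active = mean z-score across replicates of 1.96 or higher in either the MELAS or the Rieske mutant cell line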;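 note: z relative to plate mean and SD of compound and empty wells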); conditions: low glucose
[8] = drug combination growth inhibition, ovarian cancer – cell-based, oncology-focused library, rucaparib conditional, profiling panel (AID 1508598); conditions: patient-derived ovarian cancer cells, CellTiter-Glo viability, 144 h, stronger effect = lower value

C=CC(=O)Nc1cccc(Nc2nc(Nc3ccc(OCCOC)cc3)ncc2F)c1
active: AC50 [1] 2.35 µM | AC50 [2] 1.66 µM | AC50 [3] 2.09 µM | AC50 [4] 3.72 µM | IC50 [5] 3.32 µM | z-score ([7]; MELAS cybrid survival, CellTiter-Glo 48 h, stronger effect = higher value) 2.91
-0.365: z-score ([7]; Rieske KO mouse fibroblast survival, CellTiter-Glo 72 h)
inactive: fold change ([6]; stronger effect = lower value, cell number ratio, induced over uninduced) 0.943
1910: cell count ([6]; measured here: total cells without miR-34 induction)
1800: cell count ([6]; measured here: total cells with miR-34 induction, stronger effect = lower value)
0.349: fold change ([6]; measured here: relative caspase fold change +Dox/-Dox)

C#CC[C@H](c1nc2cc(Cl)ccc2c(=O)n1Nc1ccccc1)N(CCCN)C(=O)c1cccc(Cl)c1F
inactive: viability ([8]; at 0.000305 µM, OCI-C5x cells, with rucaparib 10 µM, 100% = cells with rucaparib alone) 125% | viability ([8]; at 0.000305 µM, OCI-C5x cells, without rucaparib) 105% | viability ([8]; at 0.000305 µM, OCI-P5x cells, with rucaparib 20 µM, 100% = cells with rucaparib alone) 109% | viability ([8]; at 0.00122 µM, OCI-C5x cells, with rucaparib 10 µM, 100% = cells with rucaparib alone) 130% | viability ([8]; at 0.00122 µM, OCI-C5x cells, without rucaparib) 102% | viability ([8]; at 0.00122 µM, OCI-P5x cells, with rucaparib 20 µM, 100% = cells with rucaparib alone) 109% | viability ([8]; at 0.00488 µM, OCI-C5x cells, with rucaparib 10 µM, 100% = cells with rucaparib alone) 115% | viability ([8]; at 0.00488 µM, OCI-C5x cells, without rucaparib) 109% | viability ([8]; at 0.00488 µM, OCI-P5x cells, with rucaparib 20 µM, 100% = cells with rucaparib alone) 107% | viability ([8]; at 0.0195 µM, OCI-C5x cells, with rucaparib 10 µM, 100% = cells with rucaparib alone) 125% | viability ([8]; at 0.0195 µM, OCI-C5x cells, without rucaparib) 112%
active: AC50 [1] 0.417 µM | AC50 [2] 4.68 µM | AC50 [3] 0.372 µM | AC50 [4] 0.742 µM | IC50 [5] 0.417 µM | viability ([8]; at 0.000305 µM, OCI-P5x cells, without rucaparib) 94.3% | viability ([8]; at 0.00122 µM, OCI-P5x cells, without rucaparib) 97.9% | viability ([8]; at 0.00488 µM, OCI-P5x cells, without rucaparib) 92.1% | viability ([8]; at 0.0195 µM, OCI-P5x cells, with rucaparib 20 µM, 100% = cells with rucaparib alone) 96.2% | viability ([8]; at 0.0195 µM, OCI-P5x cells, without rucaparib) 90.6% | viability ([8]; at 0.0781 µM, OCI-C5x cells, with rucaparib 10 µM, 100% = cells with rucaparib alone) 67.5% | viability ([8]; at 0.0781 µM, OCI-C5x cells, without rucaparib) 57.4% | viability ([8]; at 0.0781 µM, OCI-P5x cells, with rucaparib 20 µM, 100% = cells with rucaparib alone) 91.9% | viability ([8]; at 0.0781 µM, OCI-P5x cells, without rucaparib) 49.8% | viability ([8]; at 0.313 µM, OCI-C5x cells, with rucaparib 10 µM, 100% = cells with rucaparib alone) 57% | viability ([8]; at 0.313 µM, OCI-C5x cells, without rucaparib) 55% | viability ([8]; at 0.313 µM, OCI-P5x cells, with rucaparib 20 µM, 100% = cells with rucaparib alone) 59.6% | viability ([8]; at 0.313 µM, OCI-P5x cells, without rucaparib) 17.5% | viability ([8]; at 1.25 µM, OCI-C5x cells, with rucaparib 10 µM, 100% = cells with rucaparib alone) 56.2% | viability ([8]; at 1.25 µM, OCI-C5x cells, without rucaparib) 46.9% | viability ([8]; at 1.25 µM, OCI-P5x cells, with rucaparib 20 µM, 100% = cells with rucaparib alone) 54.9% | viability ([8]; at 1.25 µM, OCI-P5x cells, without rucaparib) 15.7% | viability ([8]; at 5 µM, OCI-C5x cells, with rucaparib 10 µM, 100% = cells with rucaparib alone) 1.31% | viability ([8]; at 5 µM, OCI-C5x cells, without rucaparib) 3.55% | viability ([8]; at 5 µM, OCI-P5x cells, with rucaparib 20 µM, 100% = cells with rucaparib alone) 0.597% | viability ([8]; at 5 µM, OCI-P5x cells, without rucaparib) 1.54%
